# Data reported in paper PMC7862700, “An all-to-all approach to the identification of sequence-specific readers for epigenetic DNA modifications on cytosine”.
# Assays:
# Assay in all cases: DAPPL (digital affinity profiling via proximity ligation, sequencing); 10 mM Tris-HCl pH 7.5, 50 mM NaCl, 1 mM DTT, 4% glycerol, room temperature, 30 min; GST-TFs on glutathione beads, 16-mer random dsDNA library, 0.1% formaldehyde crosslink after washing; high values mean tight binding
# Details in all cases: protein: recombinant; tags: N-terminal GST; dsDNA, one strand shown
# ELK1 = biological target: T1, ELK1 (Homo sapiens, UniProt P19419 1-428)
# T1 sequence: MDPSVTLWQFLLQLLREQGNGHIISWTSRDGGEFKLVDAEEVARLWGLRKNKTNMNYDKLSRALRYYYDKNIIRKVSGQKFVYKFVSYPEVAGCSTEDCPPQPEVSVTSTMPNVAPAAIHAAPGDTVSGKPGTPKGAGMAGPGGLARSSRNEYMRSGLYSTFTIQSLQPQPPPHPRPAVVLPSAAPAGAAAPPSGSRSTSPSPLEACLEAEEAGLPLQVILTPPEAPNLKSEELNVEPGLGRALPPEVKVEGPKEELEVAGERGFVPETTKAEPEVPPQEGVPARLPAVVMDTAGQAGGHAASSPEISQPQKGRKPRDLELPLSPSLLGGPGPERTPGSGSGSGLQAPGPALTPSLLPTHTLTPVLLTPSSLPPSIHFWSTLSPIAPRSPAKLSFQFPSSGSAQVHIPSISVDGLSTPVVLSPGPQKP
# In short: (§1)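 GST fusions of human transcription factors were expressed in yeast and captured with glutathione beads. Once given DNA barcodes and pooled alongside a tag-only sample, they were incubated for 30 min at room temperature with 200 nmole of a random double-stranded 16-mer DNA library in Tris/NaCl/DTT/glycerol buffer, then washed, crosslinked (0.1% formaldehyde), proximity-ligated, PCR-amplified and sequenced on an Illumina NextSeq500. The binding signal of each hexamer is its read frequency for a factor divided by its frequency for the tag-only sample.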
# ERG = biological target: T2, ERG (Homo sapiens, UniProt P11308 1-479)
# T2 sequence: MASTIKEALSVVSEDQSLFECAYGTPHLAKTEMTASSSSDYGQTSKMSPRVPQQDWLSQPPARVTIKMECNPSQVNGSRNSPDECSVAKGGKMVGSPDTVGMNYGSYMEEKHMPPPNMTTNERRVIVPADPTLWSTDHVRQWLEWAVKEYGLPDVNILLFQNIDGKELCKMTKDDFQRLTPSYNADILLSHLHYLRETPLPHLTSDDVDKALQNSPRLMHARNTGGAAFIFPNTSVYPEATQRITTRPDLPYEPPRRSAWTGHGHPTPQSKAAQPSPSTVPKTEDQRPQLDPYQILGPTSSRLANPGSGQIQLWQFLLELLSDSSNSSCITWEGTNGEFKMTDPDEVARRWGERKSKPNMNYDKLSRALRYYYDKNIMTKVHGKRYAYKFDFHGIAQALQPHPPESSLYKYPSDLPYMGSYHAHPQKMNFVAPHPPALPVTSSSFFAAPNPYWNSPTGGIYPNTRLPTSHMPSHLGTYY
# In short: as §1
# ELF1 = ELF1 (Homo sapiens, UniProt P32519 1-619)
# Chain of ELF1 (P32519 whole entry): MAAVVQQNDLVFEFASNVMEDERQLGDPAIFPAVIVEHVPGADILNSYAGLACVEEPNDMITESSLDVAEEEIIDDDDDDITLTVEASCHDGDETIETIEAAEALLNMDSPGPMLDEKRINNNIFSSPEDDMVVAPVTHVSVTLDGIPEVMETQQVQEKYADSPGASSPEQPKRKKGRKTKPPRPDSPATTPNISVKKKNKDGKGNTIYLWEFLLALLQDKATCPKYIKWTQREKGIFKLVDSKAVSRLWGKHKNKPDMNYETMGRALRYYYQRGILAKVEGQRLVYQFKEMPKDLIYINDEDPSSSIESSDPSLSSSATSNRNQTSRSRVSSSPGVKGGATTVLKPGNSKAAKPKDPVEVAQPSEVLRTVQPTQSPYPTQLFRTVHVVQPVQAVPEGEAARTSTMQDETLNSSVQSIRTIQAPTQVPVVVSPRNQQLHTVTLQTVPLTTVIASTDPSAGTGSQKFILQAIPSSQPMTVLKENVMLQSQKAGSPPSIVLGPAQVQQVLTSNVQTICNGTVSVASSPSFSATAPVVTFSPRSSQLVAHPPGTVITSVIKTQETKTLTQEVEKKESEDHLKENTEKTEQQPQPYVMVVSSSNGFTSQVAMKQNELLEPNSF
# In short: as §1
# SPIB = SPIB (Homo sapiens, UniProt Q01892 1-262)
# Chain of SPIB (Q01892 whole entry): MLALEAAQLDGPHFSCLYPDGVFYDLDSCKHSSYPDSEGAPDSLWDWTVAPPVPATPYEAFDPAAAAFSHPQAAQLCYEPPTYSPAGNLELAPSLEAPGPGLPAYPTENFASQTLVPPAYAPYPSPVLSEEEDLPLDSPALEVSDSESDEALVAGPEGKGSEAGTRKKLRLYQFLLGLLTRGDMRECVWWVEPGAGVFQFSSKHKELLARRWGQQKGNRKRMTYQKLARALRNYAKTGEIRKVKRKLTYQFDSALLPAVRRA
# In short: as §1
# SPIC = biological target: T3, SPIC (Homo sapiens, UniProt Q8N5J4 1-248)
# T3 sequence: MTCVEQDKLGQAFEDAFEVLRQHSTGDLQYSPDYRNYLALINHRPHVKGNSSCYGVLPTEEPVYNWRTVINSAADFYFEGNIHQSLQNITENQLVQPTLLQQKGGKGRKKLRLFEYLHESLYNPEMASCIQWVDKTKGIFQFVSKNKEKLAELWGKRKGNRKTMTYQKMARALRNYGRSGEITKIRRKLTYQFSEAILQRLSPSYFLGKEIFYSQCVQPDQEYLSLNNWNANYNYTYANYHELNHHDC
# In short: as §1
# ELK4 = biological target: T4, ELK4 (Homo sapiens, UniProt P28324-2 1-405)
# T4 sequence: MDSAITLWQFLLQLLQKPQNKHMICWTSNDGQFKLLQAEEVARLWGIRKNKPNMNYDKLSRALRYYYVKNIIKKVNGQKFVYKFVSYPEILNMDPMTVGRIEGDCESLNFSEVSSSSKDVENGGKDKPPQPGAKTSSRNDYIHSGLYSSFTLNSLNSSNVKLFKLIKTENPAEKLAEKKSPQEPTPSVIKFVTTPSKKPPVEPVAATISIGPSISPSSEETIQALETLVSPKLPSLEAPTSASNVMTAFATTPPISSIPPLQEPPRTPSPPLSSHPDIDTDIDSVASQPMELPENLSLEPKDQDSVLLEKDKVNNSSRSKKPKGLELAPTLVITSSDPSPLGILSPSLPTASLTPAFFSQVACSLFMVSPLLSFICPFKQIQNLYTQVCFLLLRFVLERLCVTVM
# In short: as §1
# ETV2 = biological target: T5, ETV2 (Homo sapiens, UniProt O00321 1-342)
# T5 sequence: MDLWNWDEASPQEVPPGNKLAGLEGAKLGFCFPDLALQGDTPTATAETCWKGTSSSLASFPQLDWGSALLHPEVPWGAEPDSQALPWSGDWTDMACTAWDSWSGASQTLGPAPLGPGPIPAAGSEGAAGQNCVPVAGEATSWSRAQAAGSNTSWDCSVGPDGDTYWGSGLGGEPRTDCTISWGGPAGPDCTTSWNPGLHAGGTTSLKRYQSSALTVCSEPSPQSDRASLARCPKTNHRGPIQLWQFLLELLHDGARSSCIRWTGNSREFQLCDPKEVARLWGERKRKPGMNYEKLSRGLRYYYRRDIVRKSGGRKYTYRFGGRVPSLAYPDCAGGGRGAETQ
# In short: as §1
# ETV3L = biological target: T6, ETV3L (Homo sapiens, UniProt Q6ZN32 1-361)
# T6 sequence: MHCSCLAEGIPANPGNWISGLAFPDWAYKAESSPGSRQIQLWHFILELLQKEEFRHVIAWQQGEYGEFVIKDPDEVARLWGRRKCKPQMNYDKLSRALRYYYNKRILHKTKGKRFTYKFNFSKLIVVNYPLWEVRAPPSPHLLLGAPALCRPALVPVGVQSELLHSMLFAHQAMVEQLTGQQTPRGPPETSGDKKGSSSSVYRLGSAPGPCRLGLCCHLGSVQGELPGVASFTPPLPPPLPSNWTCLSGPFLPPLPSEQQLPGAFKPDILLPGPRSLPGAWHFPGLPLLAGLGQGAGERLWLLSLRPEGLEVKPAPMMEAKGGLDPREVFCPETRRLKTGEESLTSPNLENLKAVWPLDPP
# In short: as §1
# ETV3 = biological target: T7, ETV3 (Homo sapiens, UniProt P41162-2 1-143)
# T7 sequence: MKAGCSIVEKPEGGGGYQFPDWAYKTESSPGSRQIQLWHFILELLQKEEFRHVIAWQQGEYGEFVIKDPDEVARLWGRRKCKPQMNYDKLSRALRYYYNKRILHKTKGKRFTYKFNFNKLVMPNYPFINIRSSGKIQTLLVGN
# In short: as §1
# GABPA = biological target: T8, GABPA (Homo sapiens, UniProt Q06546 1-454)
# T8 sequence: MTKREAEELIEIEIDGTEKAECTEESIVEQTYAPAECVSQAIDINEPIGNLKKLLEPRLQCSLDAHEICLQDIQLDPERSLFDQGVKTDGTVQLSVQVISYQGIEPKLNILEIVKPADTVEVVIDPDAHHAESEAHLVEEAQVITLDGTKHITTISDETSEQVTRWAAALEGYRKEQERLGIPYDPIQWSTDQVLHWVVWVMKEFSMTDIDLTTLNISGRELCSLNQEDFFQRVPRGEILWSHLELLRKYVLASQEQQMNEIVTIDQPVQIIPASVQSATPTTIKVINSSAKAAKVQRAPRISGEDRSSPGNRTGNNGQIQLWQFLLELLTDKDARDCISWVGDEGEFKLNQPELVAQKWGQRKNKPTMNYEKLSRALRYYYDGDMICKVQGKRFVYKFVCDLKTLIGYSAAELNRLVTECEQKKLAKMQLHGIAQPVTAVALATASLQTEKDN
# In short: as §1
# SPI1 = SPI1 (Homo sapiens, UniProt P17947 1-270)
# In short: as §1
# ELF4 = ELF4 (Homo sapiens, UniProt Q99607 1-663)
# Chain of ELF4 (Q99607 whole entry): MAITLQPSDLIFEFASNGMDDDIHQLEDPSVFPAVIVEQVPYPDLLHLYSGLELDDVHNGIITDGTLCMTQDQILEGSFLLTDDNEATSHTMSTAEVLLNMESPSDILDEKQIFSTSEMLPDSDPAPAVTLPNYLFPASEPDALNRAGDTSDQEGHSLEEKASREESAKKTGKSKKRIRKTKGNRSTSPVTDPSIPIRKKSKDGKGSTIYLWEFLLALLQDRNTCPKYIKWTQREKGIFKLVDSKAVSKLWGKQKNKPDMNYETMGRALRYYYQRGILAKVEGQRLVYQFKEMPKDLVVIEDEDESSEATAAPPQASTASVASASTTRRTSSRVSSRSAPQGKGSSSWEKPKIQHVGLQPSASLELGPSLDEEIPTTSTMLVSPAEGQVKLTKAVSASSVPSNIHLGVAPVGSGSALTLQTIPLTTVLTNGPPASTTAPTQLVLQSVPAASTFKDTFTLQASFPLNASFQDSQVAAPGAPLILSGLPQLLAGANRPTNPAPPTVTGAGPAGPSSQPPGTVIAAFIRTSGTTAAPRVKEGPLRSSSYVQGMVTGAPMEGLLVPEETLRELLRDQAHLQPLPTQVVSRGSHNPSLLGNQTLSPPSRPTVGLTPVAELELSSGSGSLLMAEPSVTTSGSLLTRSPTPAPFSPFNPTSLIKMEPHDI
# In short: as §1
# ELF3 = biological target: T9, ELF3 (Homo sapiens, UniProt P78545 1-371)
# T9 sequence: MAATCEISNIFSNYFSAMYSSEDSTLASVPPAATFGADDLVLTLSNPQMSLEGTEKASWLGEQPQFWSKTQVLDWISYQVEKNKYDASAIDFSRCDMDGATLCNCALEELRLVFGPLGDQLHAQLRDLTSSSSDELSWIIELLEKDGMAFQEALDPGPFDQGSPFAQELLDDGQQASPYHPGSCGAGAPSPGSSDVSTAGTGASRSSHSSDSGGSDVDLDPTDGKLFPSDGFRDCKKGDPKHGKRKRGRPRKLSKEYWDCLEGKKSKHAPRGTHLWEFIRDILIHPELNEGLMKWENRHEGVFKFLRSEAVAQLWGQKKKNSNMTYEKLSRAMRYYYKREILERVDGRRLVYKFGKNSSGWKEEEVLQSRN
# In short: as §1
# ETV1 = ETV1 (Homo sapiens, UniProt P50549 1-477)
# Chain of ETV1 (P50549 whole entry): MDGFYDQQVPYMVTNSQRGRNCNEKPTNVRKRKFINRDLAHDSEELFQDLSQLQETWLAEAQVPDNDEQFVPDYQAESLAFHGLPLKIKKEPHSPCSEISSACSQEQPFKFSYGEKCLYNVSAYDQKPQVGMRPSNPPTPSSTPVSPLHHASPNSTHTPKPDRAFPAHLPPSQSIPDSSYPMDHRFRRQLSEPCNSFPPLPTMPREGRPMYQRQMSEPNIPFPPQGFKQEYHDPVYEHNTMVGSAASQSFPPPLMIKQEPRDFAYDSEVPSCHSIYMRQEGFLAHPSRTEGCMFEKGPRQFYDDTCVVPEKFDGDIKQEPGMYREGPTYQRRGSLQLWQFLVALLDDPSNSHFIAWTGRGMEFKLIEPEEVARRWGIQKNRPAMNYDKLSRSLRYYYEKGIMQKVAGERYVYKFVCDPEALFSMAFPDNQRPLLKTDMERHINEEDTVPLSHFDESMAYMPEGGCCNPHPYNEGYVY
# In short: as §1
# ETV7 = biological target: T10, ETV7 (Homo sapiens, UniProt Q9Y603 1-341)
# T10 sequence: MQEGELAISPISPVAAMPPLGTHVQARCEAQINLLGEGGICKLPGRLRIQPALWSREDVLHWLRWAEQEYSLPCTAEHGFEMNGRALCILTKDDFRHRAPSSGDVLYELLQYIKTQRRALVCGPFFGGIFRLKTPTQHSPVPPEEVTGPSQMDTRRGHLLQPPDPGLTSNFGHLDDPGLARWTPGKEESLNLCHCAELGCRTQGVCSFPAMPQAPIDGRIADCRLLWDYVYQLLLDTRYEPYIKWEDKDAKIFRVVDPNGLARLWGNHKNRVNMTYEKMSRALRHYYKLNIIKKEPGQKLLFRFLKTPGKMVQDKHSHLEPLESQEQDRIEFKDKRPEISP
# In short: as §1
# ELF5 = biological target: T11, ELF5 (Homo sapiens, UniProt Q9UKW6-2 1-255)
# T11 sequence: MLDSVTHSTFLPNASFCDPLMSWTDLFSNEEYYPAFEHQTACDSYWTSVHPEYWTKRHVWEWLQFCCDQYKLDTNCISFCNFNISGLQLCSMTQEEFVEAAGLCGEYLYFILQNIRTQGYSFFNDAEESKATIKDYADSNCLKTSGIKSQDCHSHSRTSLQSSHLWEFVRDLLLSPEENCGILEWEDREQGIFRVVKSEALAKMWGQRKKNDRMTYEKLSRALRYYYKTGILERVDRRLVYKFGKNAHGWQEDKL
# In short: as §1
# ETV6 = ETV6 (Homo sapiens, UniProt P41212 1-452)
# Chain of ETV6 (P41212 whole entry): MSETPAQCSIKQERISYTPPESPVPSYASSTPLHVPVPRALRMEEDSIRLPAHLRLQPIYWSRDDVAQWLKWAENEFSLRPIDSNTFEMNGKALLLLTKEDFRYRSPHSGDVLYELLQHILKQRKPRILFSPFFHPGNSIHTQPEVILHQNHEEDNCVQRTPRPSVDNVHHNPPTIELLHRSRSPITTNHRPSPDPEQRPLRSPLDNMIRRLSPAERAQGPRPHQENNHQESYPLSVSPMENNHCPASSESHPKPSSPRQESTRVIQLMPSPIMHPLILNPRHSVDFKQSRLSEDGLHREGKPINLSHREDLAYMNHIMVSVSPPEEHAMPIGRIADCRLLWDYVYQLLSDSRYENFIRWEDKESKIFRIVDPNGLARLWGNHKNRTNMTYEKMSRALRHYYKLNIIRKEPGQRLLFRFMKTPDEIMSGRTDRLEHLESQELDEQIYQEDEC
# In short: as §1
# EHF = biological target: T12, EHF (Homo sapiens, UniProt Q9NZC4 1-300)
# T12 sequence: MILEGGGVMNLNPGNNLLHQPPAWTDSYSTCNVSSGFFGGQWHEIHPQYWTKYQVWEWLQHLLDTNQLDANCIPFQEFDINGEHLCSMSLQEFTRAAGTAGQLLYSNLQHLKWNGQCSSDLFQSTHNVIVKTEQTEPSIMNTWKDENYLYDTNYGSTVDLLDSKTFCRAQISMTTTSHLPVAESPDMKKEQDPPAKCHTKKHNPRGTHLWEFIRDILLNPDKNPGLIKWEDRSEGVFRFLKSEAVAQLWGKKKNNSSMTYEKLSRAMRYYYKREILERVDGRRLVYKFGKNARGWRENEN
# In short: as §1
sequence,measurement,setting,value
GCCCTG,binding signal,ELK1,"1.12 fold enrichment (6-mer frequency, TF over GST control)"
same,binding signal,ERG,"1 fold enrichment (6-mer frequency, TF over GST control)"
same,binding signal,ELF1,"1.06 fold enrichment (6-mer frequency, TF over GST control)"
same,binding signal,SPIB,"1.07 fold enrichment (6-mer frequency, TF over GST control)"
same,binding signal,SPIC,"1.11 fold enrichment (6-mer frequency, TF over GST control)"
same,binding signal,ELK4,"1.04 fold enrichment (6-mer frequency, TF over GST control)"
same,binding signal,ETV2,"1 fold enrichment (6-mer frequency, TF over GST control)"
same,binding signal,ETV3L,"1.08 fold enrichment (6-mer frequency, TF over GST control)"
same,binding signal,ETV3,"1.04 fold enrichment (6-mer frequency, TF over GST control)"
GTTGTC,binding signal,SPIC,"1.1 fold enrichment (6-mer frequency, TF over GST control)"
same,binding signal,ELK4,"1.02 fold enrichment (6-mer frequency, TF over GST control)"
AACGCG,binding signal,GABPA,"1.04 fold enrichment (6-mer frequency, TF over GST control)"
same,binding signal,ELF1,"1.05 fold enrichment (6-mer frequency, TF over GST control)"
same,binding signal,SPI1,"1.05 fold enrichment (6-mer frequency, TF over GST control)"
same,binding signal,SPIC,"1.1 fold enrichment (6-mer frequency, TF over GST control)"
same,binding signal,ELF4,"1.01 fold enrichment (6-mer frequency, TF over GST control)"
same,binding signal,ELF3,"1.02 fold enrichment (6-mer frequency, TF over GST control)"
same,binding signal,ETV1,"1.04 fold enrichment (6-mer frequency, TF over GST control)"
same,binding signal,ETV7,"1.02 fold enrichment (6-mer frequency, TF over GST control)"
same,binding signal,ELF5,"1.03 fold enrichment (6-mer frequency, TF over GST control)"
same,binding signal,ETV3,"1.1 fold enrichment (6-mer frequency, TF over GST control)"
same,binding signal,ETV6,"1.01 fold enrichment (6-mer frequency, TF over GST control)"
TGGTGA,binding signal,ELK1,"1.04 fold enrichment (6-mer frequency, TF over GST control)"
same,binding signal,EHF,"1.09 fold enrichment (6-mer frequency, TF over GST control)"
same,binding signal,SPIC,"1.02 fold enrichment (6-mer frequency, TF over GST control)"
same,binding signal,ELK4,"1.04 fold enrichment (6-mer frequency, TF over GST control)"
same,binding signal,ELF3,"1.03 fold enrichment (6-mer frequency, TF over GST control)"
